Assay results as given in the supplement of paper PMC3545927.
Some of the results follow. The hit rate among all sequences tested is not known here.

Molecular target: furin, P09958
Assay: furin cleavage Z-score vs untreated control; higher = more cleavage, active = 3.5 or more, inactive = 1 or less, 8 variable residues between constant flanks
Protocol: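 Multiplexed peptide-cDNA fusion cleavage assay. 8-mer variable peptides flanked by constant Cys-Ala (N-term) and Ala-Gly-Asn-Ala-Ser-Ala-Ser-Ala (C-term) and conjugated to a cDNA oligonucleotide were bead-immobilised via the N-terminus. They were treated with purified furin at a 1:10 enzyme:substrate ratio in 50 mM HEPES pH 7.5, 1 mM CaCl2, 100 mM NaCl for 7.5, 15 or 30 min. Released cDNA was counted by next-generation sequencing, and log counts versus no-furin controls were lowess-adjusted and converted to robust Z-scores.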

Chain of furin, P09958 (P09958 whole entry): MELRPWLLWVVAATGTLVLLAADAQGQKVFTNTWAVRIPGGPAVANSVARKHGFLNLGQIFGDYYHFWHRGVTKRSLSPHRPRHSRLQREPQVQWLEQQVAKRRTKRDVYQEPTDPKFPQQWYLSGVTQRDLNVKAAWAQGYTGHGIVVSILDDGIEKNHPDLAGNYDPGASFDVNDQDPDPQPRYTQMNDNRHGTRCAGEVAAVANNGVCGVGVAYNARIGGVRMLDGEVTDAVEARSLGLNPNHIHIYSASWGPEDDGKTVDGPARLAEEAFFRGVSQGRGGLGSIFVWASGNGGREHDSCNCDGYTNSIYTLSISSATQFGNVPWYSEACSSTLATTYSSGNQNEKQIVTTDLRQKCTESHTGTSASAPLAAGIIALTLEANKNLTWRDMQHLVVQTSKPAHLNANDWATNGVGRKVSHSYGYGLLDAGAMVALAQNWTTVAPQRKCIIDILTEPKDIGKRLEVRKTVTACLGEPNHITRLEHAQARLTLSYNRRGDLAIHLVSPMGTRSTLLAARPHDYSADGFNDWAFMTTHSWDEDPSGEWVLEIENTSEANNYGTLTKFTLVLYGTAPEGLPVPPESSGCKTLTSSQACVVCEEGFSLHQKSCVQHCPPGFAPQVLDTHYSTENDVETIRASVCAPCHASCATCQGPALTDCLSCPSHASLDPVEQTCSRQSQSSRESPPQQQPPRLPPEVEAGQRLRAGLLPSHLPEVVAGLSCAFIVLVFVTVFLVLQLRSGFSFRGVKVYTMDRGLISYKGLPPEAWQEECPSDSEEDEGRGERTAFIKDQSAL

Sequence	furin cleavage Z-score (7.5 min)	furin cleavage Z-score (15 min)	furin cleavage Z-score (30 min)
CAVVCCSMPYAGNASASA [HC2079]	1.07	1.5	0.76 (inactive)
CAMEECSQHRAGNASASA [HC1773]	0.467 (inactive)	0.921 (inactive)	2.83
CAAQQTRGLLAGNASASA [HC677]	-1.39 (inactive)	-0.431 (inactive)	0.105 (inactive)
CAPRARAARRAGNASASA [FS-1550]	4.8 (active)	6.53 (active)	7.08 (active)
CARRARASDRAGNASASA [FS-2176]	3.3	2.19	4.92 (active)
CARRARQARRAGNASASA [FS-1071]	-0.692 (inactive)	0.798 (inactive)	2.53
CAIKARAACRAGNASASA [HC1519]	0.264 (inactive)	-0.0832 (inactive)	0.862 (inactive)
CASLRAFTEAAGNASASA [HC1538]	-0.614 (inactive)	-1.13 (inactive)	0.282 (inactive)
CALYNRTRRIAGNASASA [FS-61]	-0.475 (inactive)	0.0321 (inactive)	0.723 (inactive)
CATLGRHRRIAGNASASA [FS-305]	0.637 (inactive)	4.75 (active)	4.61 (active)
CAEINRPRRIAGNASASA [FS-156]	0.686 (inactive)	-0.166 (inactive)	0.217 (inactive)
CASLVRNRRIAGNASASA [FS-626]	3.81 (active)	7.06 (active)	7.84 (active)
CAVGSKQRRIAGNASASA [FS-631]	-0.93 (inactive)	-0.511 (inactive)	-0.419 (inactive)
CAGLSRHRRIAGNASASA [FS-1329]	4.21 (active)	4.36 (active)	4.6 (active)
CANKNRLRRIAGNASASA [FS-696]	2.17	3.21	3.66 (active)
CAYLARNARIAGNASASA [FS-319]	-0.614 (inactive)	-1.5 (inactive)	0.218 (inactive)
CALSTGCVVIAGNASASA [HC998]	-0.865 (inactive)	-1.26 (inactive)	1.11
CAAAGLQDCTAGNASASA [HC1523]	-0.616 (inactive)	-1.19 (inactive)	-0.342 (inactive)
CASTHCSAHLAGNASASA [HC2515]	0.673 (inactive)	1.32	-0.709 (inactive)
CASNSLLRHHAGNASASA [HC1384]	0.356 (inactive)	-0.0116 (inactive)	0.517 (inactive)
CARSYRIVRTAGNASASA [FS-1934]	5.65 (active)	7.17 (active)	7.79 (active)
CALARRQRRHAGNASASA [FS-266]	7.59 (active)	7.8 (active)	6.43 (active)
CARSYRDSGIAGNASASA [FS-2463]	0.464 (inactive)	1.76	-0.62 (inactive)
CASASRNRRHAGNASASA [FS-1276]	12.5 (active)	11.1 (active)	8.5 (active)
CAAVCTRGVAAGNASASA [HC752]	0.499 (inactive)	0.0628 (inactive)	1.04
CANIRTGVRTAGNASASA [HC799]	-0.448 (inactive)	-0.243 (inactive)	-0.393 (inactive)
CAASSRWRRHAGNASASA [FS-117]	6.7 (active)	5.67 (active)	5.46 (active)
CAASSREIRQAGNASASA [FS-1446]	0.448 (inactive)	1.14	0.453 (inactive)
